High-throughput results: PubChem BioAssay, several laboratories
An excerpt weighted towards active compounds, which were near 3.4% of everything screened.
H9c2 protect: modulators protecting cardiomyocytes from myocardial damage. H9c2 cardiomyocytes, H2O2 injury protection, ATPLite, 2 h. protection from H2O2 cell death, % at 20 µM. 360,000 tested, 0.63% active;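 active means compounds giving at least 50% protection of heart cells from peroxide-induced death in the single-dose screen, raw or plate-pattern-corrected value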;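 further: 0% = DMSO wells with peroxide and 100% = DMSO wells without peroxide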
GalR3 antag: blocks the human galanin receptor 3; inhibition, % at 3 µM; 360,000 tested, 0.44% active; HEK293 GalR3-CNG cAMP membrane potential fluorescence; galR3 body fused to GalR1 C-terminus; AID 651719;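 active means inhibition above the screen-wide average plus 3 SD, cut at about 13% in these data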;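 further: forskolin and galanin both at EC90 stimulate the cells; cAMP rise reported by CNG channel membrane potential dye signal; 0% = forskolin plus galanin with DMSO and 100% = forskolin alone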
Target sequence (O60755 1-299 limits assumed): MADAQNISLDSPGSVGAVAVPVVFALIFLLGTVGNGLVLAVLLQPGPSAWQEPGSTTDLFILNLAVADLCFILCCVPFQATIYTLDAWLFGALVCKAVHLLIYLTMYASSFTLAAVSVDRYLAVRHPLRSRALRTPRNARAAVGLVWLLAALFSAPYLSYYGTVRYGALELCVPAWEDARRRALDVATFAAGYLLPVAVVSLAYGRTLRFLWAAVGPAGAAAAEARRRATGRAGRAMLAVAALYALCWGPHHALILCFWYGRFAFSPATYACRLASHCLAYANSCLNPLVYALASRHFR
NR2F2 inh: inhibitors of human COUP-TFII (NR2F2); P24468; HEK293T NGFI-A luciferase reporter, luminescence; inhibition, % at 8.6 µM; 370,000 tested, 0.7% active; AID 686940;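 active means inhibition above a per-plate cutoff, mean inhibition of test wells between control levels plus 3 SD, cut at about 38% in these data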;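 further: cells cotransfected with COUP-TFII expression vector driving the NGFI-A reporter; 0% = median of COUP-TF2 test wells and 100% = reporter-only cells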
SMARCA2 activ: SMARCA2 function activation, primary screen | 370,000 tested, 1% active | activation, % at 9.1 µM | MG213 cells, MMTV-luciferase reporter, dexamethasone, overnight | AID 652017; in the data active means activation above about 7.8%;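 further: 0% = vehicle wells and 100% = reference activator wells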
FXN GAA850 act: increases GAA850 frataxin promoter reporter activity; activation, % at 6 µM; 360,000 tested, 0.56% active; AID 540364; HEK293 lucGAA850 FXN promoter luciferase reporter, 24 h; percent of 10 µM SAHA response;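 active means activation above the average of all compounds screened plus 3 SD, cutoff fixed separately per campaign, cut at about 7.5% in these data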;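 further: 0% = DMSO wells and 100% = 10 µM SAHA wells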
Gli-Sufu block: Gli-Sufu pathway antagonism. inhibition, % at 5 µM. Sufu-KO-LIGHT fibroblasts, Gli luciferase reporter luminescence. AID 588413. 340,000 tested, 0.74% active;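 active means inhibition above about 55%, limit read from the data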;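 further: 0% = DMSO-treated cells and 100% = wells with medium but no cells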
SMARCA2 conf: confirmation of SMARCA2 (BRM) function activators; shares compounds with SMARCA2 activ; MG213 cells, MMTV-luciferase with dexamethasone, luminescence, overnight; MG213 cells expressing E1A, Rb sequestered; DMSO wells 0%, reference activator 100%; activation, % at 9.1 µM; 3,500 tested, 30% active; AID 652260;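 active means activation above its plate's cutoff, the mean activation of tested wells plus 3 SD, cut at about 7.9% in these data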
GAL4-VP16 Luc: activates GAL4-VP16 luciferase, flagging SMARCA2 activator hits | shares compounds with SMARCA2 activ | HEK293 GAL4-VP16 pG5luc reporter, luciferase luminescence; scaled: DMSO wells 0%, SAHA wells 100% | activation, % at 9.1 µM | 3,500 tested, 41% active;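 active means activation above the solvent-only control well mean plus 3 SD, averaged across control plates, cut at about 5.2% in these data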
An asterisk follows results filed as active; / = no result given.

SMILES	H9c2 protect	GalR3 antag	NR2F2 inh	SMARCA2 activ	FXN GAA850 act	Gli-Sufu block	SMARCA2 conf	GAL4-VP16 Luc
Nc1ncnc2c1ncn2C1O[C@H](CO)[C@@H](O)[C@@H]1O (some centres undefined)	-1.5	-0.8	2.2	-0.7	0.1	-3.3	/	/
CCOC(=O)C(=NO)C1=CSC2=NNC(C)(C)N12	4.2	-1.5	-0.2	9.2*	6.9	/	-1.5	0.9
COC(=O)[C@@]1(Cc2ccccc2)[C@H]2C(=O)N(Cc3ccccc3)C(=O)[C@H]2[C@H]2CN=C(SCc3ccc(C#N)cc3)N21	44.0	-7.6	19.2	-1.6	7.4	11.3	/	/
O=C(Nc1ccc2oc(-c3ccccc3Cl)nc2c1)c1cncc(Br)c1	-12.1	-4.1	-41.9	8.1*	1.1	-17.7	-0.3	4.6
O=C(Nc1ccccc1)Nc1nc2ncccn2c1-c1ccc(F)cc1	/	/	-14.1	14.1*	/	/	3.6	4.4
O=[N+]([O-])c1ccc(SCCc2ccccn2)cc1	-1.3	0.3	-17.3	11.5*	2.3	-1.1	1.1	2.0
O=C(Nc1nc(-c2cccc(Br)c2)cs1)Oc1ccccc1	-0.4	-4.1	-18.1	8.4*	3.8	-7.4	8.0*	4.4
COC(=O)c1cc(S(=O)(=O)N2CCN(c3ccc(F)cc3)CC2)c[nH]1	-6.5	1.3	1.4	1.2	-2.3	-47.3	/	/
COc1ccc(OCCSc2nc(N)cc(N)n2)cc1	-26.4	-0.8	-41.1	11.2*	3.8	-64.2	8.6*	8.5*
CC(C)(C)S(=O)(=O)c1cnc2c(-c3ccc(Cl)cc3)cnn2c1N	-4.7	-5.4	9.8	4.2	-1.6	-27.1	/	/
O=C(NN=C1CCCC1)c1cc(O)cc(O)c1	2.0	4.2	-9.8	3.2	1.7	9.9	/	/
CCOC(=O)C1=C(COC(=O)COc2cc(C)ccc2C)NC(=O)NC1C (centres undefined)	3.6	-5.1	3.4	-0.1	-0.3	-4.1	/	/
O=c1c2ccccc2sn1-c1ccccc1	-44.1	-2.8	-5.4	4.9	-2.7	2.3	/	/
O=C(CSc1nnc(Cc2ccccc2)o1)NCCc1ccccc1	3.2	-3.4	11.8	8.2*	0.6	-12.5	5.8	-1.3
CC(C)(C)N(Cc1ccccc1)C(=O)CSc1nc2ccccc2c(=O)[nH]1	30.8	2.0	-2.5	-3.1	0.4	45.8	/	/
CCCn1nnc(NC(=O)c2ccc(Cl)cc2Cl)n1	-7.6	-0.1	-36.7	14.3*	2.0	-67.1	1.1	7.8*
CN(C)c1ccc(/C=N\NC(=O)c2csnn2)cc1	-17.0	5.7	-43.1	8.4*	2.2	-30.5	14.7*	10.2*
CC(=O)NC1C(=O)N=C(SCC(=O)NCc2ccccc2)NC1=O (centres undefined)	-1.2	-3.4	0.3	10.5*	-0.2	1.6	-0.6	1.9
N#C/C(=C(/O)c1ccc(F)cc1)c1nc2ccccc2s1	-26.4	-7.7	-8.8	8.8*	0.8	-16.3	-3.2	8.9*
CC(=O)OC(C(=O)NCc1ccco1)c1ccncc1 (centres undefined)	6.2	2.2	0.6	-1.0	0.9	-25.9	/	/
Cc1c(C(=O)NCc2cccc(C(F)(F)F)c2)sc(=O)n1Cc1ccc(F)cc1	1.4	-1.9	-4.8	-1.4	-2.8	/	/	/
COc1cccc(-c2cc(C(=O)NCc3ccco3)no2)c1	-7.1	-5.9	-30.6	8.4*	3.4	-61.5	6.7	11.2*
CNC(=O)C[C@@H]1CC[C@@H]2[C@H](COc3ccc(NC(=O)c4cccc(F)c4)cc3C(=O)N2C)O1	/	/	8.8	1.4	/	/	/	/
COc1ccc(CC(=O)N/N=C/c2cccs2)cc1OC	7.6	2.6	-13.1	-2.3	0.2	3.2	/	/
Oc1ccc(-c2cnc(-c3ccc(O)cc3)nc2)cc1	-16.7	-7.6	-112.5	13.5*	3.0	-62.9	12.3*	11.1*
